# According to the antibiotic and cytotoxicity screens of Wong et al. (2023):
# In all, about 39,000 compounds went through this assay and about 3,300 (8.5%) were called active. This excerpt belongs to a sample that is enriched for actives.
# Tested on: HepG2
# Experiment: cytotoxicity call (relative viability < 0.9)
# Conditions: 10 µM
row,SMILES,cytotoxicity call
1,C[C@H]1CN([C@@H](C)CO)C(=O)Cc2cc(NC(=O)Nc3cccc4ccccc34)ccc2O[C@H]1CN(C)C(=O)Nc1ccc(C(F)(F)F)cc1,inactive
2,C[C@H](CO)N1C[C@H](C)[C@H](CN(C)S(=O)(=O)c2ccc(F)cc2)OCCCC[C@H](C)Oc2ccc(NC(=O)Nc3ccc(C(F)(F)F)cc3)cc2C1=O,inactive
3,C[C@H]1CCCCO[C@H](CN(C)CC2CC2)[C@@H](C)CN([C@@H](C)CO)C(=O)c2cc(NC(=O)CCC(F)(F)F)ccc2O1,inactive
4,N[C@@H](COCc1ccccc1)C(=O)O,inactive
5,C[C@@H]1CN([C@@H](C)CO)S(=O)(=O)c2ccc(C#CC3CC3)cc2O[C@H]1CN(C)Cc1ccc(F)cc1,inactive
6,C[C@H](CO)N1C[C@H](C)[C@@H](CN(C)S(=O)(=O)c2cn(C)cn2)Oc2ncc(/C=C/c3ccccc3)cc2C1=O,inactive
7,COc1ccc(CN(C)C[C@@H]2Oc3ccc(NC(=O)Nc4ccc(C(F)(F)F)cc4)cc3C(=O)N([C@H](C)CO)C[C@@H]2C)cc1,active
8,NC(Cc1cc(I)c(Oc2ccc(O)c(I)c2)c(I)c1)C(=O)O (centres undefined),inactive
9,CN(C)CC(=O)N[C@H]1C=C[C@@H](CC(=O)O)O[C@@H]1CO,inactive
10,CCS(=O)(=O)N1C[C@]2(C1)CN([C@@H](CO)c1c2c2ccc(cc2n1C)OC)C(=O)c1ccc(cc1)F,inactive
11,O=C(C[C@@H]1C[C@H]2c3cc(NC(=O)C4CCOCC4)ccc3O[C@H]2[C@H](CO)O1)NCc1cc(F)ccc1F,inactive
12,C[C@H](CO)N1C[C@H](C)[C@H](CN(C)S(=O)(=O)c2ccc(C#N)cc2)Oc2ncc(-c3ccc(F)cc3)cc2C1=O,inactive
13,Cl.Cl.Fc1ccc(C(c2ccc(F)cc2)N2CCN(CC=Cc3ccccc3)CC2)cc1,inactive
14,COc1ccc(S(=O)(=O)Nc2ccc3c(c2)C(=O)N([C@@H](C)CO)C[C@@H](C)[C@@H](CN(C)S(=O)(=O)c2cn(C)cn2)OCCCC[C@@H](C)O3)cc1,inactive
15,C[C@H]1CN([C@@H](C)CO)C(=O)c2cc(NC(=O)Nc3ccc(F)cc3)ccc2O[C@@H]1CN(C)S(=O)(=O)c1cn(C)cn1,inactive
16,C[C@H]1CN([C@@H](C)CO)C(=O)c2cc(NS(=O)(=O)c3ccccc3)ccc2O[C@H]1CN(C)Cc1ccc(Cl)c(Cl)c1,inactive
17,CCCC[P+](CCCC)(CCCC)Cc1ccc(NC(=O)[C@H](Cc2ccc3ccccc3c2)N/C(=N/C2CCCCC2)NC2CCCCC2)cc1,inactive
18,O=C(N[C@@H](c1ccc(F)cc1)c1ccc2ccccc2n1)C1CCN(CCOc2ccc(F)cc2)CC1,active
19,Cc1noc(C)c1NC(=O)Nc1ccc2c(c1)C(=O)N([C@H](C)CO)C[C@H](C)[C@H](CN(C)Cc1ccc(Cl)c(Cl)c1)OCCCC[C@H](C)O2,inactive
20,C[C@@H]1CN([C@@H](C)CO)C(=O)c2cc(NC(=O)Cn3cnnn3)ccc2O[C@H]1CN(C)Cc1ccc(C(F)(F)F)cc1,inactive
21,C[C@H]1CN([C@@H](C)CO)C(=O)c2cccc(NC(=O)NC3CCCCC3)c2O[C@H]1CN(C)Cc1ccc(Oc2ccccc2)cc1,inactive
22,C[C@@H]1CN([C@@H](C)CO)C(=O)Cc2cc(NC(=O)Nc3ccc(F)cc3)ccc2O[C@@H]1CN(C)Cc1ccc(-c2ccccc2)cc1,active

row,SMILES,cytotoxicity call
1,C[C@@H]1CN([C@H](C)CO)C(=O)c2cc(NS(=O)(=O)c3ccc(F)cc3)ccc2O[C@H]1CN(C)S(=O)(=O)c1cn(C)cn1,active
2,C[C@@H]1CN([C@H](C)CO)C(=O)Cc2cc(NC(=O)Nc3ccc4c(c3)OCO4)ccc2O[C@@H]1CN(C)Cc1ccc(C(F)(F)F)cc1,active
3,C[C@H]1[C@H]2[C@H](Cc3ccccc3)NC(=O)[C@]23C(=O)N[C@H](Cc2ccccc2)C(=O)N2CCC[C@H]2C(=O)NC/C=C\C/C=C/[C@@H]3[C@@H]2O[C@]12C,inactive
4,Cc1cc(-c2cc[nH]n2)c(C)s1,inactive
5,O=c1/c(=C\c2ccc(F)cc2)sc2n1CCN=2,inactive
6,C[C@H](CO)N1C[C@H](C)[C@H](CN(C)Cc2ccc(Oc3ccccc3)cc2)Oc2c(NS(=O)(=O)c3cccs3)cccc2C1=O,inactive
7,Cc1c(C)n2c3c(=O)n(C)c(=O)n(C)c3nc2n1CCN1CCOCC1,inactive
8,Cn1c(O)cc(=O)n(C)c1=O,inactive
9,C[C@@H]1CN([C@@H](C)CO)C(=O)Cc2cc(NC(=O)c3ccncc3)ccc2O[C@H]1CN(C)Cc1ccc(-c2ccccc2)cc1,active
10,Cc1ccc(S(=O)(=O)Nc2ccc3c(c2)C(=O)N([C@H](C)CO)C[C@@H](C)[C@H](CN(C)S(=O)(=O)c2ccc(Cl)cc2)OCCCC[C@@H](C)O3)cc1,active
11,O=C1O[C@H](c2ccccc2)[C@H](c2ccccc2)N2[C@H]1[C@@H](C(=O)N1CCCCCCC1)[C@]1(C(=O)Nc3ccc(C#CC4=CCCCC4)cc31)[C@H]2c1ccc(O)cc1,inactive
12,C[C@@H]1CCCCO[C@@H](CN(C)Cc2ccc(Cl)c(Cl)c2)[C@@H](C)CN([C@H](C)CO)C(=O)c2cc(NS(=O)(=O)c3cccs3)ccc2O1,inactive
13,C[C@H]1CCCCO[C@H](CN(C)S(=O)(=O)c2ccccc2)[C@@H](C)CN([C@@H](C)CO)C(=O)c2cc(NC(=O)Nc3ccc(C(F)(F)F)cc3)ccc2O1,active
14,O=C(C[C@H]1CC[C@@H]2[C@H](COC[C@H](O)CN2S(=O)(=O)c2ccccc2)O1)NCCN1CCCCC1,inactive
15,Cc1ccc(S(=O)(=O)Nc2ccc3c(c2)C(=O)N([C@H](C)CO)C[C@@H](C)[C@@H](CN(C)C(=O)Nc2ccccc2)OCCCC[C@H](C)O3)cc1,inactive
16,CN(C)Cc1cn(CC[C@@H]2CC[C@@H](NC(=O)Cc3cccnc3)[C@H](CO)O2)nn1,inactive
17,Cc1noc(C)c1NC(=O)Nc1ccc2c(c1)C(=O)N([C@H](C)CO)C[C@H](C)[C@H](CN(C)Cc1ccc(Cl)c(Cl)c1)OCCCC[C@@H](C)O2,inactive
18,C[C@@H]1CN([C@H](C)CO)C(=O)Cc2cc(NS(=O)(=O)c3cn(C)cn3)ccc2O[C@@H]1CN(C)CC1CCCCC1,inactive
19,C[C@@H]1CCCCO[C@@H](CN(C)S(=O)(=O)c2ccc(Cl)cc2)[C@@H](C)CN([C@@H](C)CO)C(=O)c2cc(NS(=O)(=O)c3cccs3)ccc2O1,inactive
20,C[C@H](CO)N1C[C@H](C)[C@H](CN(C)Cc2cccc(C(F)(F)F)c2)Oc2ncc(-c3cccc(F)c3)cc2C1=O,active
21,COCC#Cc1ccc2c(c1)O[C@H](CN(C)S(=O)(=O)c1cccc(OC)c1)[C@@H](C)CN([C@@H](C)CO)S2(=O)=O,inactive
22,CC[C@@H](C)NCCCCOc1ccc(Cl)cc1C(C)(C)C,active

row,SMILES,cytotoxicity call
1,CNC(=O)C(=O)Nc1ccc(C)c(F)c1,inactive
2,C[C@@H]1CN([C@@H](C)CO)C(=O)Cc2cc(NC(=O)Nc3ccc(C(F)(F)F)cc3)ccc2O[C@H]1CN(C)Cc1ccc(Cl)c(Cl)c1,active
3,C[C@@H]1CN([C@@H](C)CO)C(=O)c2cccc(NC(=O)NC3CCCCC3)c2O[C@@H]1CN(C)Cc1ccc(C(=O)Nc2ccccc2N)cc1,inactive
4,Cc1ccc(S(=O)(=O)Nc2ccc3c(c2)C(=O)N([C@H](C)CO)C[C@@H](C)[C@@H](CN(C)Cc2ccccc2)OCCCC[C@@H](C)O3)cc1,inactive
5,C[C@H]1CN([C@@H](C)CO)C(=O)Cc2cc(NC(=O)Nc3ccc(F)cc3)ccc2O[C@@H]1CN(C)Cc1ccc(C(=O)Nc2ccccc2N)cc1,inactive
6,C[C@@H]1CN([C@@H](C)CO)C(=O)c2cc(NC(=O)Nc3ccccc3)ccc2O[C@@H](C)C/C=C\CO[C@H]1CN(C)S(=O)(=O)c1ccc(F)cc1,inactive
7,CC(C)NC(=O)N(C)C[C@@H]1OCCCC[C@@H](C)Oc2ccc(NC(=O)Nc3ccc(F)cc3)cc2C(=O)N([C@H](C)CO)C[C@H]1C,inactive
8,NCc1ccccc1-c1ccco1,inactive
9,C[C@@H]1CN([C@@H](C)CO)C(=O)c2cccc(NC(=O)c3cnccn3)c2O[C@H]1CN(C)S(=O)(=O)c1cccs1,inactive
10,C[C@H](CO)N1C[C@H](C)[C@@H](CN(C)C(=O)Nc2ccc(F)cc2)Oc2ccc(NS(C)(=O)=O)cc2C1=O,inactive
11,Cc1ccc(S(=O)(=O)N(C)C[C@@H]2Oc3c(NS(C)(=O)=O)cccc3C(=O)N([C@@H](C)CO)C[C@H]2C)cc1,inactive
12,C[C@H](CO)N1C[C@H](C)[C@@H](CN(C)Cc2ccc(Oc3ccccc3)cc2)Oc2c(NC(=O)Nc3ccc4c(c3)OCO4)cccc2C1=O,inactive
13,C[C@H]1CN([C@@H](C)CO)C(=O)Cc2cc(NC(=O)Nc3ccc(C(F)(F)F)cc3)ccc2O[C@H]1CN(C)S(C)(=O)=O,inactive
14,CN1CCC[C@H](C(=O)O)C1,inactive
15,CCCN(C)C[C@H]1OCCCC[C@H](C)Oc2ccc(NC(=O)c3ccccc3)cc2C(=O)N([C@@H](C)CO)C[C@H]1C,inactive
16,C[C@@H]1CN([C@@H](C)CO)C(=O)c2c(c3ccccc3n2C)-c2ccccc2CO[C@@H]1CN(C)C(=O)[C@H](C)c1ccccc1,inactive
17,C[C@H](CO)N1C[C@H](C)[C@H](CN(C)C(=O)CN2CCOCC2)Oc2ncc(C3=CCCCC3)cc2C1=O,inactive
18,COc1ccc(NC(=O)N(C)C[C@H]2Oc3ccc(NS(=O)(=O)c4cn(C)cn4)cc3CC(=O)N([C@H](C)CO)C[C@H]2C)cc1,inactive
19,C[C@@H]1CN([C@H](C)CO)C(=O)Cc2cc(NC(=O)Cc3cn(C)c4ccccc34)ccc2O[C@@H]1CN(C)CC1CCCCC1,inactive
20,C[C@H](CO)N1C[C@H](C)[C@H](CN(C)Cc2ccc(C(=O)O)cc2)Oc2c(NC(=O)Nc3ccc(C(F)(F)F)cc3)cccc2C1=O,inactive
